# Experimental data as given in PubChem BioAssay AID743169 (National Center for Advancing Translational Sciences (NCATS), 2013).
# Unmarked numbers belong to inactive results. Calls come from the whole dose curve; as a rule, active = well fitted curve in the direction sought with a large enough effect; inactive = no such curve, though single readings can be large or run the other way.
# Molecular target: L-lactate dehydrogenase A chain (human) (UniProt V9HWB9)
# Assay: Extended Characterization of HPGD Inhibitors: Counterscreen Against LDHA
# Settings: LDHA enzyme, diaphorase/resazurin coupled fluorescence; series mostly up to 57.1 µM; activity change, negative = inhibition: at the top concentration
# Excerpt: The central role of HPGD is to inactivate prostaglandins such as prostaglandin E2 (PGE2) or prostaglandin D2 (PGD2). These prostaglandins are involved in a number of processes, including inflammation, differentiation, and cellular signaling, which makes HPGD an important target for pharmacological intervention. A number of prostaglandins of particular biological interest have been identified as substrates of HPGD. […] Over-production of PGE2 has been reported to promote tumor-associated neovascularization, cell proliferation, and tumor growth. […] In order to further characterize the compounds, we ran them against an LDHA counterscreen. LDHA converts pyruvate to lactate while regenerating NAD+ from NADH. LDHA enzymatic activity is then coupled to the activity of diaphorase, which reversibly catalyzes the reaction of […] while simultaneously reducing resazurin to the fluorescent resorufin. This change in fluorescence signal (excitation 544 nm; emission, 590 nm) was monitored using the ViewLux CCD imager (Perkin Elmer). Data were normalized against no enzyme control wells and no compound control wells. NIH Chemical Genomics Center [NCGC] NIH Molecular Libraries Probe Centers Network [MLPCN] MLPCN Grant: MH084681 Assay Submitter (PI): Structural Genomics Consortium
# 3 uL of LDHA enzyme in assay buffer are added to plate before 23 nL of compound/control are pinned into the solution. After a 15 min incubation, 1 uL of NADH (60 uM final) and sodium pyruvate (160 uM final) are added, incubated at 8 min at RT before another 1 uL of Diaphorase / Resazurin is added. The plate is read on the ViewLux after a 10 min RT incubation
row,SMILES,"activity change, negative = inhibition [%]"
1,Cc1cccc(-n2cnc3cc(C(=O)N4CCCC(C(F)(F)F)C4)ccc32)c1 (stereo not given),-12.2
2,COc1ccc(-n2cnc3cc(C(=O)N4CCCCC4)ccc32)cc1,-0.645
3,O=C(c1ccc2c(c1)ncn2-c1cccc(Cl)c1)N1CCCCC1,6.78
4,Cc1cc(-c2nnc3n2CCCCC3)c(C)n1-c1cccc(C(F)(F)F)c1,4.3
5,O=C(c1ccc2c(c1)ncn2-c1cccc(C(F)(F)F)c1)N1CCCCC1,0.565
6,Cc1ccc(-n2c(C)cc(-c3nnc4n3CCCCC4)c2C)cc1,1.62
7,Cc1cc(-c2nnc3n2CCCCC3)c(C)n1-c1cccc(Cl)c1,9.93
8,Cc1cc(-c2nnc3n2CCCCC3)c(C)n1-c1ccc(Cl)c(Cl)c1,3.58
9,Cc1cc(-c2nnc3n2CCCCC3)c(C)n1-c1cccc(C#N)c1,8.07
10,Cc1cccc(-n2cnc3cc(C(=O)N4CCCC(C)(C)C4)ccc32)c1,4.22
